Measurements reported in the supplement of paper PMC13380429.

Test system: Vero E6 infected with SARS-CoV-2
Assay: inhibition of SARS-CoV-2 cytopathic effect; higher = more antiviral protection, active = above 15
Conditions: 48 h

Measured: inhibition of SARS-CoV-2 cytopathic effect

CNC(=O)c1ccccc1Nc1cc(Nc2ccc(N3CCOCC3)cc2OC)ncc1C(F)(F)F
inactive: 1 nM 0.1% | 8.33 nM -1.1% | 100 nM -2.99% | 833.33 nM -4.38% | 10000 nM -3.64%

Cc1nc(C#Cc2ccnc(Cl)c2)c(C)n1-c1ccc(F)cc1 [basimglurant]
inactive: 1 nM -0.13% | 8.33 nM -0.64% | 100 nM -2.56% | 833.33 nM -1.39% | 10000 nM 4.98%

CC(=O)O[C@H]1C[C@@H]2CC[C@@H]3[C@H](CC[C@@]4(C)[C@H]3C[C@H]([N+]3(C)CCCCC3)[C@@H]4OC(C)=O)[C@@]2(C)C[C@@H]1[N+]1(C)CCCCC1 [pancuronium]
inactive: 1 nM -2.97% | 8.33 nM -1.22% | 100 nM -0.15% | 833.33 nM -0.93% | 10000 nM -1.28%

C[C@@H](O)[C@H]1C(=O)N2C(C(=O)O)=C(S[C@@H]3CN[C@H](C(=O)Nc4cccc(C(=O)O)c4)C3)[C@H](C)[C@H]12 [ertapenem]
inactive: 1 nM 0.22% | 8.33 nM 3.19% | 100 nM 1.71% | 833.33 nM 2.2% | 10000 nM 2.62%

COC(=O)Nc1nc2cc(C(=O)c3cccs3)ccc2[nH]1 [nocodazole]
inactive: 1 nM 2.2% | 8.33 nM 3.05% | 100 nM 0.53% | 833.33 nM 1.99% | 10000 nM -1.47%

N[C@@H](C(=O)O)c1ccc(C(=O)O)c(C(=O)O)c1 (racemic)
inactive: 1 nM 2.59% | 8.33 nM 0.287% | 100 nM 1.6% | 833.33 nM -2.93% | 10000 nM -0.293%
